# The sample as a whole holds a higher share of hits than the screen did.
# LmPK inh: qHTS Assay for Inhibitors of Leishmania Mexicana Pyruvate Kinase (LmPK); AID 1721, 2009; hit rate 0.37% among 290,000; purified LmPK, Kinase-Glo ATP luminescence, 1 h; Potency, µM (series often up to 57.5 µM), for inactives: at the top dose activity change, negative = inhibition, usual class: inhibitors; Q27686; also: potency is read from the fitted curve at half-maximal effect; % is scaled to controls: 0 for no effect and ±100 for the full control effect
# Target sequence (Q27686 whole entry, looked up): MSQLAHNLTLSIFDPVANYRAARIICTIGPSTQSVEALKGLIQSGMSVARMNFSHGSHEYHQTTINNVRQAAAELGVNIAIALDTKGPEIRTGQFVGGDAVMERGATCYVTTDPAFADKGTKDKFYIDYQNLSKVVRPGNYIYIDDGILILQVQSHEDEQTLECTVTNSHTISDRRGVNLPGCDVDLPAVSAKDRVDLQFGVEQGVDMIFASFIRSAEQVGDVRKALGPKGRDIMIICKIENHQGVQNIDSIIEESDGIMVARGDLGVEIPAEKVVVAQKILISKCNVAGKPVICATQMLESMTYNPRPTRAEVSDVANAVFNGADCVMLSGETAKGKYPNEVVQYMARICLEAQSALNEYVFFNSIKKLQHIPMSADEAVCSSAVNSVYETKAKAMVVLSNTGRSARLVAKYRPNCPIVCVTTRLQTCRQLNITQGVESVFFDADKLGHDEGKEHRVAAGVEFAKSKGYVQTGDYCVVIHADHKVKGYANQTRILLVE
#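 0.1 nM LmPK, 0.5 mM PEP, 0.1 mM ADP; 50 mM imidazole pH 7.2, 7 mM MgCl2, 50 mM KCl; 1 h RT. Kinase-Glo luminescence readout, normalized to no-enzyme (full inhibition) and uninhibited wells.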
# Giardia FBPA inh: qHTS Assay for Inhibitors of Fructose-1,6-bisphosphate Aldolase from Giardia Lamblia; purified Giardia FBPA; hit rate 0.71% among 290,000; A8B2U2; Potency, µM (highest dose often 59.6 µM), for inactives: at the highest dose activity, negative = inhibition, most hits filed as inhibitors; also: potency is read from the fitted curve at half-maximal effect; % is scaled to controls: 0 for no effect and ±100 for the full control effect; nearly all actives have a fitted effect of over 55% in size
#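 Giardia FBPA (40 nM reagent) was preincubated 10 min at RT with compound (up to 57.5 uM final), then substrate plus GAPDH/TPI/NAD/arsenate coupling system with diaphorase/resazurin was added; resorufin fluorescence (525/598 nm) was read after 20 min.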
# CHX counter: Cycloheximide Counterscreen for Small Molecule Inhibitors of Shiga Toxin; cell reporter, cycloheximide protein synthesis inhibition counterscreen; max response, %; hit rate 12% among 300,000; in the data active = max response mostly above about 13%, no sharp cut-off; inactive = mostly below about 14%; also: read at 38.3 µM for the half of the compounds with a filed dose; 0% is about no effect
# Shiga inhibitor: A qHTS for Small Molecule Inhibitors of Shiga Toxin. AID 2315, 2010. Vero cells, Shiga toxin protein synthesis inhibition reporter. hit rate 9.2% among 290,000. inhibition, % at 38.7 µM; in the data active = inhibition mostly above about 28%, no sharp cut-off; inactive = mostly below about 43%; also: 0% is about no effect
# RE007 growth inh: qHTS Assay for Inhibitors of the HIV-1 protein Vpr | hit rate 0.21% among 360,000 | S. pombe RE007 Vpr strain, BacTiter-Glo ATP luminescence, 24 h | Potency, µM (doses to about 92.2 µM), without a hit: top-dose activity change, negative = less growth, hits mostly inhibitors; active = well fitted falling curve with a large enough effect; inconclusive = small, poorly fitted or top-dose-only effect; inactive = no such curve, though single readings can be large or run the other way; also: potency is read from the fitted curve at half-maximal effect; % is scaled to controls: 0 for no effect and ±100 for the full control effect; nearly all actives have a fitted effect of over 50% in size
#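 Fission yeast strain RE007, carrying one chromosomally integrated HIV-1 vpr copy, was seeded at OD 0.01 in PMG+AL medium with 23 nL pinned compound. After 24 h at 30 °C and 99% humidity, viability was read by BacTiter-Glo luminescence.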
# TbPYK inhibitor: qHTS of Trypanosoma Brucei Inhibitors; Potency, µM (titrated, usually from 76.8 µM), without a hit: at the highest dose activity, negative = inhibition, usual class: inhibitors; TbPYK enzyme, Kinase-Glo Plus ATP luminescence, 45 min; pyruvate kinase (Trypanosoma brucei), Q57TT1; hit rate 0.12% among 410,000; AID 624173, 2012; also: potency is read from the fitted curve at half-maximal effect; % is scaled to controls: 0 for no effect and ±100 for the full control effect; nearly all actives have a fitted effect of over 50% in size
#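 Readout: single end-point luminescence (Kinase-Glo Plus, 10 min). Reaction conditions were TbPYK/substrate plus 130 uM ADP, 45 min at RT, pH 7.2 TEA buffer. No-enzyme wells served as controls, and data were normalized before concentration-response fitting.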
# The depositor's hits bear a star; ? = inconclusive; . = no result shown. Unless noted, calls follow the shape of the dose curve; as a rule, active = well fitted curve in the direction sought with a large enough effect; inconclusive = small, poorly fitted or top-dose-only effect, or another doubt; inactive = no such curve, though single readings can be large; an effect the other way counts as inactive or inconclusive.
SMILES,LmPK inh,Giardia FBPA inh,CHX counter,Shiga inhibitor,RE007 growth inh,TbPYK inhibitor
O=C(NCCc1ccccc1)C(=O)c1c[nH]c2ccccc12,3%,-7%,40*,61*,8%,-2%
COc1ccc(C(=O)NCc2ccc3c(c2)CCN3C(=O)c2ccc(C)cc2)cc1,.,.,.,.,.,3%
CC(C)C(NC(=O)c1ccc(F)cc1)C(=O)NC1(C)CCS(=O)(=O)C1 (centres undefined),.,.,.,.,13%,0%
CCN(CC)C(=O)c1cc2c(=O)oc3ccccc3c2s1,-2%,-6%,27*,34*,-2%,-6%
CC(=O)Oc1ccccc1-c1nc(C)nc(N(C)C(C)=O)n1,-13%,4%,12*,38*,0%,4%
COc1ccc2nc(NC(=O)CCn3cccc3)sc2c1,7%,6%,16*,13,-3%,4%
COc1cc(/C=N/NC(=O)CSc2ccccn2)ccc1O,-5%,2%,6,23,2%,4%
Cc1ccnn1CCC(=O)N1CCCC(CCC(=O)NCc2ccccc2F)C1 (centres undefined),4%,2%,2,15,-17%,-8%
Cn1ccc2cc(S(=O)(=O)N3CCCC(C(=O)NCc4ccccc4)C3)ccc21 (centres undefined),.,.,.,.,.,3%
Cc1ccc(OCC(O)CN2CCOCC2)c(C)c1 (centres undefined),0%,-28%,31*,.,-5%,9%
COc1ccc(-c2csc(N3N=C(C)C(C)C3=O)n2)cc1 (centres undefined),-9%,-25%,15*,37,-3%,3%
CCCCn1nnc(NC(=O)c2cc3ccccc3o2)n1,-10%,2%,44*,42*,-13%,-5%
O=C(Nc1nccs1)c1ccccc1Br,-4%,-27%,28*,30,-11%,4%
O=C(c1cc(F)ccc1F)C1CCCN(C(=O)c2ccc3nccnc3c2)C1 (centres undefined),1%,-3%,22*,31*,4%,0%
Cc1ccc(NC(=O)COC(=O)C2CC2)c(Br)c1,-2%,2%,40*,62*,4%,1%
Cc1csc(NC(=O)c2nn(C)c(C)c2[N+](=O)[O-])n1,-11%,0%,25*,52*,1%,-1%
COc1ccc(C(Nc2ccccn2)c2c(NC(=O)c3ccco3)sc(C)c2C)cc1 (centres undefined),-3%,0%,29*,29,-2%,-1%
COC(=O)c1ccccc1NC(=O)Cn1c(=O)n(CCCC(=O)NCCc2ccc(OC)c(OC)c2)c(=O)c2ccccc21,.,.,.,.,.,2%
CCCCN(C(=O)NC(=O)Nc1nc2ccc(OC)cc2s1)S(C)(=O)=O,-19%,-2%,53*,48*,-11%,-21%
CC(=O)Nc1cccc(NC(=O)Nc2cccc(F)c2)c1,-1%,-3%,9,17,1%,-5%
CCSc1nnc(-c2cc(Br)ccc2N)c(=O)[nH]1,2%,4%,10,23,6%,3%
COc1ccc(N(C)C(=O)c2cc3c(s2)-c2ccccc2S(=O)(=O)C3)cc1,2%,2%,8,3,-4%,1%
Cc1ccc2c(c1)-c1onc(C(=O)N(C)c3ccc(F)cc3)c1CO2,.,.,.,.,.,-9%
O=C(CCC(=O)c1cccs1)OCC(=O)c1ccc(F)cc1,.,.,.,.,-8%,2%
O=C(c1cc(-c2ccc(F)cc2)on1)N1CCCC1,-13%,4%,50*,66*,-15%,-1%
SMILES,LmPK inh,Giardia FBPA inh,CHX counter,Shiga inhibitor,RE007 growth inh,TbPYK inhibitor
COC(=O)[C@H]1[C@H]2C[C@@H]3c4[nH]c5ccccc5c4CCN3C[C@H]2C[C@@H](OC(=O)c2cc(OC)c(OC)c(OC)c2)[C@@H]1OC,.,.,.,.,.,2%
Cc1ccc(NC(=S)Nc2cc(C)on2)cc1,-4%,1%,48*,67*,-16%,-8%
Cc1ccc(/C=C/C(=O)Nc2cc(C)on2)cc1,-5%,-1%,58*,62*,-12%,2%
COc1ccc(NC(=O)c2ccccc2C)c(OC)c1,2%,0%,24,19,10%,1%
COc1c(/C=N/NC(=O)c2ccccc2O)c(CCN(C)C(C)=O)cc2c1OCO2,2%,-17%,16*,57*,1%,-1%
Cc1ccc(NC(=O)CN(C)S(=O)(=O)c2ccc3c(c2)n(C)c(=O)c(=O)n3C)cc1C,.,.,.,.,.,1%
Cc1ccccc1C(=O)Nc1ccc2c(c1)OCCO2,-10%,-1%,18*,20,11%,-14%
CCc1ccc(C(=O)Nc2cc3c(cc2Cl)OCCCO3)cc1,1%,1%,60*,84*,-8%,-10%
O=C(Nc1cccc(C(F)(F)F)c1)c1cc(-c2ccco2)on1,-2%,2%,8,15,1%,0%
Cc1ccc(/C=C/C(=O)Nc2ccc(S(N)(=O)=O)cc2)o1,-16%,-18%,6,-8,-4%,?
CCCCS(=O)(=O)Nc1ccc(C)cn1,-1%,7.9µM*,-3,18,-6%,-30%
CN(C(=O)COC(=O)CCc1c[nH]c2ccccc12)c1ccccc1,.,.,.,.,34%,7%
COc1cccc(OCCNc2ccc([N+](=O)[O-])cn2)c1,.,.,.,.,-4%,1%
Cc1ccc(CCNC(=O)c2cccc(N3CCCC3=O)c2)cc1,-9%,.,22,66*,1%,6%
C/C(N)=C(/C#N)C(=O)COC(=O)c1cc(C)n(-c2ccc(F)cc2)c1C,2%,2%,72*,96*,1%,-2%
Cc1ccc(NC(=O)CCNC(=O)c2ccccc2Cl)nc1,-8%,.,5,14,-28%,-1%
c1ccc2nc(-c3nc4ccccc4o3)ccc2c1,3.2µM*,-11%,6,10,?,?
CC(=O)Nc1ccc(NC(=O)c2cc(-n3cnnc3)ccc2Cl)cc1,-4%,-3%,-2,-19,3%,-1%
COc1ccc(-c2nc3cc(C)ccn3c2NC(=O)c2cccc(F)c2)cc1,.,.,.,.,.,1%
CCOC(=O)c1ccc2c(c1)NCc1cccc(OC)c1O2,2%,-8%,53*,99*,-11%,1%
Cc1ccc(OCCN2C(=O)CSC2=O)cc1,-6%,4%,22*,20,-29%,-10%

# Bioassay records: PubChem BioAssay, National Center for Advancing Translational Sciences (NCATS)
